Where “and” joins values, the source holds several entries; their conditions need not be identical. Identical values can stand only once. Records with an inconclusive call do not appear. Some compounds were tested as several samples or in several runs, with calls that do not always agree. Calls of active or inactive are those of the source. Calls come from the whole dose curve.
Assay: p53 small molecule agonists, cell-based qHTS assay with rat liver microsomes: qHTS cell viability counter screen (AID 1963580); note: nearly all actives have a fitted effect of over 45% in size
Settings: p53RE-bla HCT-116 + rat microsomes, ATP viability, 16 h; series mostly up to 66 µM; activity change, negative = cytotoxicity: at the top concentration
From the text: National Center for Advancing Translational Sciences [NCATS]
Division of Preclinical Innovation [DPI]
U.S. Environmental Protection Agency [EPA]
National Institutes of Environmental Health Sciences [NIEHS]
National Toxicology Program [NTP]
U.S. Food and Drug Administration [FDA]
p53, a tumor suppressor protein, is activated following cellular insult, including DNA damage and other cellular stresses. The activation of p53 regulates cell fate by inducing DNA repair, cell cycle arrest, apoptosis, or cellular senescence. The activation of p53, therefore, is a good indicator of DNA damage and other cellular stresses. The CellSensor p53RE-bla HCT-116 cell line contains a stably integrated beta-lactamase reporter gene under control of the p53 response elements. The activation of the reporter gene under culture conditions can be detected by fluorescence intensity. This cell line was used to screen the Tox21 10K compound library in the condition of presence of rat liver microsomes and to identify agonists that activate the p53 signaling pathway after in vitro metabolic activation (Ooka et al., Archive of Toxicology 96:1975-1987, 2022). The cytotoxicity of the Tox21 compound library against the p53 RE-bla HCT-116 cell line was tested in parallel by measuring the intra cellular ATP content in the same wells.
Tox21 Assay Protocol Summary:
The p53RE-bla cells were dispensed at 4,000cells/3ul/well in 1536-well black-clear bottom plates. After the assay plates were incubated at 37 C, 5% CO2 incubator for 5 hours, 23 nL of compounds dissolved in DMSO, positive controls or DMSO only was transferred to the assay plate. Following compound addition, 3 uL of rat liver microsomes (Molecular Toxicology, Boone, NC) at final concentration of 0.5 mg/mL and 1uL of B-Nicotinamide adenine dinucleotide 2'-phosphate (NADPH) at final concentration of 0.5 mg/mL were transferred to the assay plate. The plates were incubated at 37 C for 16 hours. 1 uL of LiveBLAzer detection mixture was added to each well and the plates were incubated at room temperature in the dark for 2 h. Fluorescence intensity at 460 and 530 nm emission and 405 nm excitation were measured by an Envision plate reader. For cell viability readout that measures cytotoxicity, 4 ul/well of CellTiter-Glo reagent was added into the assay plates using a Flying Reagent Dispenser. After 30 min incubation at room temperature, the luminescence intensity in the plates was measured using a ViewLux plate reader.
% is set by controls: 0 for no effect and ±100 for the full control effect; potency is the fitted concentration of half-maximal effect.

Row | SMILES | activity change, negative = cytotoxicity | Potency
1 | CC(S)C(=O)NCC(=O)O (stereo not given) | 0.531% [at 30.3 µM] (inactive) | 
2 | OC1CCCC1 |  | inactive
3 | CCn1cc(C(=O)O)c(=O)c2cnc(N3CCNCC3)nc21 | 0.311% [at 30.3 µM] (inactive) | 
4 | C1CCSC1 | 0.388% (inactive) | 
5 | Nc1nccs1 | 5.92% (inactive) | 
6 | CCCCCCCCCCC | 1.74% (inactive) | 
7 | CC(C)(N=C=O)c1cccc(C(C)(C)N=C=O)c1 |  | inactive
8 | O=[N+]([O-])c1ccc(F)cc1F | 3.15% (inactive) | 
9 | Oc1ccc(/C=C/c2cc(O)cc(O)c2)cc1 |  | inactive
10 | OCCCCl | 9.7% (inactive) | 
11 | CCc1cnc(C(=O)O)c(C(=O)O)c1 | 1.35% (inactive) | 
12 | COCCOCCOCCOCCOCCO | 21.1% (inactive) | 
13 | CCCCCCCCCCCCCC[P+](CCCC)(CCCC)CCCC |  | 45.5 µM (active) and 40.8 µM (active)
14 | C=CCc1cc(OC)c(O)c(C(=O)NCCO)c1 | 1.22% [at 30.3 µM] (inactive) | 
15 | Clc1nc2ccccc2s1 | 1.79% (inactive) | 
16 | COCCCC/C(=N\OCCN)c1ccc(C(F)(F)F)cc1 | -1.11% [at 30.3 µM] (inactive) | 
17 | CCN(CCO)c1cccc(C)c1 | 0% (inactive) | 
18 | COc1ccc(C(=O)NCc2ccc(OCCN(C)C)cc2)cc1OC | 0.999% [at 30.3 µM] (inactive) | 
19 | Nc1ccc([N+](=O)[O-])c(C(F)(F)F)c1 | 14.2% [at 30.3 µM] (inactive) | 
20 | CCCCCCCC(=O)OCCCCCC | 4.13% (inactive) | 

Row | SMILES | activity change, negative = cytotoxicity | Potency
21 | O=C1c2cccc(O)c2C(=O)c2c(O)cccc21 |  | inactive
22 | CC(CO)CO | 0.26% (inactive) | 
23 | CCCSc1ccc2nc(NC(=O)OC)[nH]c2c1 | 17.6% [at 30.3 µM] (inactive) | 
24 | CCC(C)SSC(C)CC (stereo not given) | -0.494% (inactive) | 
25 | CC(C)CC=O | 1.09% (inactive) | 
26 | CC1(C)COCN1 | 1.45% (inactive) | 
27 | Cc1nc(-c2ccc3c(c2)CCN(CCC2CCC(NC(=O)/C=C/c4ccc(F)cc4)CC2)CC3)no1 (stereo not given) | 3.39% [at 30.3 µM] (inactive) | 
28 | Cc1cccc(Cl)c1 | -5% (inactive) | 
29 | CC(=O)OCC(=O)[C@@]1(O)CC[C@H]2[C@@H]3CCC4=CC(=O)C=C[C@]4(C)[C@H]3[C@@H](O)C[C@@]21C | 18.4% [at 30.3 µM] (inactive) | 
30 | CCCCC(CC)COP(=O)(OCC(CC)CCCC)OCC(CC)CCCC (stereo not given) |  | inactive
31 | CC1=CC(=O)NS(=O)(=O)O1 |  | inactive
32 | CC1(C)Oc2ccc(C#N)cc2[C@@H](N2CCCC2=O)[C@@H]1O | 0.508% [at 30.3 µM] (inactive) | 
33 | COc1ccc(CCN2CCC(Nc3nc4ccccc4n3Cc3ccc(F)cc3)CC2)cc1 |  | 26.3 µM (active) and inactive
34 | N[C@H](C(=O)O)c1ccc(O)cc1 | 4.85% [at 13.5 µM] (inactive) | 
35 | O=CC1CC1 | -8.36% (inactive) | 
36 | COC(=O)CC(C(C)=O)C(=O)OC (stereo not given) | 0.875% (inactive) | 
37 | OCc1c2ccccc2cc2ccccc12 | -0.348% (inactive) | 
38 | CC(=O)OCc1ccco1 |  | inactive
39 | COc1cc(C(=S)N2CCOCC2)cc(OC)c1OC | -5.03% [at 30.3 µM] (inactive) | 
40 | CCOC(=O)NCCC[Si](OCC)(OCC)OCC | 0% (inactive) | 
